The values that follow come from the supplement of paper PMC6555819.

The test system of the assay is VDR:RXRa (NR concentration 270 nM, RXRa partner concentration 90 nM). The experiment in a line: PBM binding z-score (relative to random genomic background probes); higher = stronger binding; sequences stand for … in GC…GCGATTGACAGCGTAGAATGAAGG
The protocol:
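Protein-binding microarray (Agilent 4x180K custom design, double-stranded 60-nt probes: 5' GC cap, 34-nt variable region, 24-nt constant primer region; full probe sequence given). Purified or IVT nuclear receptor:RXRα heterodimers (3:1 NR:RXRα, mostly 270:90 nM) or homodimers were incubated for 1 h in PBS with 2% milk and no ligand, then detected with Alexa488 antibodies. Fluorescence from o1-orientation probes (~5 replicates averaged) was converted to z-scores against 500 random hg19 background probes. Variable regions are seed direct-repeat (DR0–DR5) sites, all their single-nucleotide variants and half-site ablations.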
For AGAATGAGGTTATACGTGGATCAGGGAAGAAAGT, the PBM binding z-score came out at 1.56.
The value for TAGCCTAGGTCGTTGGGCCAGTATAGTACGCATC was 0.153; that for ACAGACAGGTGATTAAGGTAACTCAGGCTATCAT was 0.713.
The sequence ACAGCCAGGTGATGAAGGTAACTCAGGCTATCAT gave a PBM binding z-score of -0.126.
The value for CCGACTGGGGCACAAGGTTACCATAAGCCAGCCC was 0.209.
The value for TCTCGGAGGACACGAAAGGTAAGAGCTCGACATC was 0.0922; that for CCCTACGGGTCACTCCAGGTTATAGCATCGGAGT was 4.12; that for ATCGAAAGGTCGTGAGCTGAGTATACAGAAAGGC was 2.95.
TCTATTAGTTGATTAAGGCAACCGAAACAGCGGA had a PBM binding z-score of 0.578.
The value for TAGCCTAGGTCATTGGTCCAGTATAGTACGCATC was 2.55; that for GCAGCCAGGTGAAACGCAGGTAACTCAGGGTGGC was -0.929; that for CCTGCTATGTCATGGTCAGCTAATCTACAGTATG was -0.0549.
The result for AGAATGAGGTTAAGATCAGGTAAACAGAATACAT reads 1.49.
The result for AGTCGAAGTTCACTAGGTAACGTAAGATTCAGCT reads 2.44.
TGGCCTAGGTCATTCAGGGGCCAGTATAGAAAGC came in with a PBM binding z-score of 2.79.
Regarding AGTCAAAGTTCACTAGGTAACGTACGATTCAGCT, the PBM binding z-score stood at 4.24.
The result for CGTCCAAGGTTAATGCTAGGTCAGTGAAAGCATT reads 1.86.
The value for CGAACCAGGGCATGAGTTGATAGCAAATGCCGAT was 0.253.
CCTTACGGCTCAAGGTTATAGCACGGGTGGTACG displayed a PBM binding z-score of 0.122.
The value for CGTCCAAGGTCATCGGAGGTCAGTGAAGACAGAT was 7.04; that for CGAACTAGGTCAAGGGCAGTGAATCTCCGCACGC was 1.4.
CCGACTGGGGCAAAGGTTACCATACTCAGTACGA: the PBM binding z-score turned out to be 1.68.
The value for CAATCTAGGTCAAGAGGTCAAAGTCCGCTTCCCG was 6.23; that for TCTCGGAGGACACGCAAGGTCAGAGCTCGACATC was 2.45.
ATCGAGAGGTCGAAGGTGAGTATACCCACCCGAA yielded a PBM binding z-score of 2.42.
The result for AGAATGAGGTTACCAAAGATCAGGGAGACGCTTG reads 1.51; that for ATCGAAAGGTCGAGGTGAGTGTAGAGAAAGGGAA, 3.21; that for CCGGCTGGGGCAAAGGTTACCATACTCAGTACGA, 1.58.
The result for GCTGCTAGGTCAACTGATGATCAGCTAAAGCTCG reads 1.38.
The result for ATCTCTAGGTAACAGTTCAGTGAATCCCGAGGAT reads 0.208; that for TCGTATAGGTAAACAGGTGAAAGTCCGTAAGTTA, 0.883.
On to ATCGAAAGGTCGAAGGTGGGTATACCCACCCGAA, for which the PBM binding z-score amounted to 2.54.
The result for GCGACTGGGCCAAAGCAGGTTACCATAAGGTTGG reads -0.513; that for GCTATTAGTTGAAAGGCCAACCGAATGATTCTCG, -0.0343.
The result for CCTTACGGGTCACGAGGTTATAGCACGACGAGCG reads 5.23; that for AGAACAAGGGCAATGAGTTGATAGCACGGGTGGC, 4.7; that for CCTACTGGGCCAATGGTCATTGATTCCAATGCTC, -0.314.
The result for CAAACTAGGTCCCAGAGGTCAAAGTCCGTGCGTA reads 5.88; that for CGAACTAGGTAATTGACAGGACAGTGAATAGTAA, -0.257; that for TAGCCTAGGTCAGATCGAGCCAGTATACGCTATA, 0.0723.
